# High-throughput results (PubChem BioAssay)
# SRC1 TRFRET art = TR-FRET detection interference compounds, primary screen, artefact control for PPARgamma SRC-1 recruitment agonists, biochemical, TR-FRET emission ratio; TR-FRET detection artefact counter-screen; active compounds read high; AID 1051, 2008; hit rate 0.34% among 99,000; TR-FRET ratio at 8 µM; in the data active = TR-FRET ratio above about 2300
# TR-FRET SRC-2 ct = TR-FRET signal artefacts, primary screen, artefact control for PPARgamma SRC-2 agonist project, biochemical; TR-FRET ratio at 8 µM; hit rate 0.4% among 200,000; AID 1049, 2008; TR-FRET artefact counter-screen; active compounds read high
# PPARg SRC-3 ag = PPARgamma agonists recruiting SRC-3 coactivator, primary screen, biochemical | biochemical PPARgamma/SRC-3 coactivator recruitment assay | activation, % at 8 µM | hit rate 0.26% among 200,000 | AID 731, 2007; in the data active = activation above about 23%;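 note: 0% = DMSO and 100% = reference agonist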
# Target sequence (P37231 whole entry, looked up): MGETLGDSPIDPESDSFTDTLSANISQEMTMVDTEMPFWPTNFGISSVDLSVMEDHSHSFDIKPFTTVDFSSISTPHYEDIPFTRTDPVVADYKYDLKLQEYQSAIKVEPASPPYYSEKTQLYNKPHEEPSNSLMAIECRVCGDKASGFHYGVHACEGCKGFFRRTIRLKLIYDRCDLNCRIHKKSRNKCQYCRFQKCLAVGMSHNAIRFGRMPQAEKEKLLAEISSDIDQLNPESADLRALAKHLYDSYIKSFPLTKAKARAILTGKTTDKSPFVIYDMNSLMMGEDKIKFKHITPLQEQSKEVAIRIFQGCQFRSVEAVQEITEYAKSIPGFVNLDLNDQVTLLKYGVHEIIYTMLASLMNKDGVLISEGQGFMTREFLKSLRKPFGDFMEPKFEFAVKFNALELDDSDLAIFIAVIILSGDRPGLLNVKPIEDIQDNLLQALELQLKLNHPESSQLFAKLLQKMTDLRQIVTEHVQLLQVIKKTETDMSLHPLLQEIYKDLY
# PPARg SRC1 recr = PPARgamma agonists recruiting SRC-1 coactivator, primary screen, biochemical; Peroxisome proliferator-activated receptor gamma (Homo sapiens), P37231; PPARgamma-SRC-1 coactivator recruitment biochemical assay; activation, % at 8 µM; hit rate 0.41% among 200,000; AID 631, 2007; in the data active = activation above about 19%;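 note: 0% = DMSO and 100% = reference agonist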
# PPARg SRC2 recr = agonists of PPARg-SRC-2 recruitment, primary screen, biochemical, HTS; hit rate 0.34% among 200,000; PPARgamma LBD-SRC-2 recruitment; Peroxisome proliferator-activated receptor gamma (Homo sapiens), P37231; activation, % at 8 µM; AID 1032, 2008; in the data active = activation above about 22%;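 note: 0% = vehicle and 100% = reference agonist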
# SRC3 TRFRET art = TR-FRET detection interference compounds, artefact control for PPARgamma SRC-3 recruitment agonists, biochemical, TR-FRET ratio; TR-FRET artefact counter-screen, PPARgamma/SRC-3 format; active compounds read high; TR-FRET ratio at 8 µM; hit rate 0.39% among 99,000
# An asterisk follows results filed as active; . = not tested or not shown. A selection: hits, their analogues and other compounds. The true share with any hit is near 0.9%. Cut-off read from the data, not from the text of the source, unless noted: active = TR-FRET ratio above about 2000; inactive = the rest.
SMILES,SRC1 TRFRET art,TR-FRET SRC-2 ct,PPARg SRC-3 ag,PPARg SRC1 recr,PPARg SRC2 recr,SRC3 TRFRET art
O=C1CCCN1CCC1CCN(C(=S)Nc2ccc(F)cc2)CC1,.,1700,15,-1,22*,.
COc1ccc(CCN(Cc2nc3ccccc3c(=O)[nH]2)C(=O)c2ccco2)cc1OC,.,1517,-1,20*,-1,.
Cn1cccc1CC(=O)N/N=C/C(Cl)=C/c1ccccc1,2381*,1579,7,4,-1,1886
Cc1ccc(C(=O)CSc2nc(-c3ccccc3)ccc2C#N)cc1,2016,1714,1,9,5,1806
CC(C)NS(=O)(=O)c1ccc(CCC(=O)N2CCCCC2)cc1,1617,1504,1,-9,-7,1623
O=C(c1cc(-c2cccs2)nc2ccccc12)N1CCN(S(=O)(=O)c2ccccc2)CC1,.,2313*,-5,-4,2,.
COc1ccc(S(=O)(=O)Nc2c(F)cccc2F)cc1,1989,2118*,5,3,22*,1710
CC(=O)Nc1ccc(NC(=O)/C=C/c2ccccc2)cc1,2103,1730,5,3,4,1660
COc1ccc(/C=C2/C(=O)N(Cc3ccccc3)N=C2C)cc1,1736,1595,4,1,0,1500
O=C(Cc1sc(-c2ccccc2)nc1-c1ccccc1)Nc1ccc(Cl)cc1,.,1545,-1,6,-1,.
CCCn1c(N)c(N(CCOC)C(=O)/C=C/c2ccc(C(=O)OC)cc2)c(=O)[nH]c1=O,1630,1546,2,-2,1,1696
COc1ccc(C(NC=O)c2cc(OC)c(OC)cc2Br)cc1OC (stereo unspecified),1821,1565,-1,6,1,1609
COc1ccc(C(=O)NCC(=O)OCC(=O)Nc2sccc2C#N)cc1OC,1872,1589,1,11,0,1462
COc1ccc(C(=O)NCCSc2ccccc2)cc1,1905,1445,4,6,11,1629
O=C(COC(=O)c1sc2cc(F)ccc2c1Cl)Nc1ncc(Cl)cc1Cl,1944,1600,1,-3,2,1602
CC1C(Br)C(=O)NC(=O)N1Cc1ccccc1 (stereo unspecified),1910,1461,2,21*,2,1625
CCOC12NC(=O)CC(=O)N1C(c1ccccc1)=CS2 (stereo unspecified),1855,1653,18,10,7,2220*
Cc1csc(SCC(=O)NC(C)c2ccc(F)cc2)n1 (stereo unspecified),1745,1302,3,-4,-8,1612
O=S(=O)(/C=C/c1ccccc1)N1CCN(c2nc(-c3cccnc3)nc3ccccc23)CC1,2657*,1899,7,5,7,2270*
CC(=O)c1c(C)[n+]([O-])c2ccc3c(non3O)c12,1946,1981*,-1,7,7,1809
COc1ccccc1NC(=O)C1=C(C)NC(SCC(=O)c2ccc(C)cc2)=C(C#N)C1c1ccco1 (stereo unspecified),.,2554*,23,11,9,.
Cc1cc2nc(-c3ccc(SCC(=O)Nc4ccc(S(=O)(=O)NC5CC5)cc4)nc3)[nH]c2cc1C,2422*,2456*,3,13,10,3182*
COc1ccc(CCN(C)S(=O)(=O)c2ccc(Cl)nc2)cc1OC,1881,1975*,3,7,0,1616
COc1ccccc1NC(=O)C1=C(C)NC(SCC(=O)c2ccccc2)=C(C#N)C1c1ccco1 (stereo unspecified),.,2496*,20,18,16,.
CCOC(=O)n1cc(-c2cnc(CNC(=O)C(C)(c3ccccc3)c3ccccc3)o2)c2ccccc21,1619,1921,-3,9,28*,1588
SMILES,SRC1 TRFRET art,TR-FRET SRC-2 ct,PPARg SRC-3 ag,PPARg SRC1 recr,PPARg SRC2 recr,SRC3 TRFRET art
COc1ccc2[nH]c(=S)[nH]c2c1,.,1534,10,5,13,.
CSc1ccc(NC(=O)c2cccnc2)cc1C#N,2154,1500,7,9,-4,1554
O=C(CSc1nc2cc(Cl)ccc2c(=O)n1Cc1ccco1)Nc1ccc(S(=O)(=O)N2CCOCC2)cc1,2098,2029*,6,6,-3,2505*
CCOc1ccc(N/C=C/C(=O)c2ccc3ccccc3c2)c([N+](=O)[O-])c1,.,1478,-1,-6,-3,.
O=C(NCc1ccc2c(c1)OCO2)Nc1ccc2nsnc2c1,2198,2378*,13,12,67*,1791
CCCCOC(=O)N/N=C/C=C/c1ccccc1,2344*,1669,6,11,-1,1739
CCOCCCNC(=O)/C(C#N)=C/c1cc(OC)c(O)c([N+](=O)[O-])c1,1839,1780,-3,6,8,1814
CCOC(=O)c1sc(=NC(=O)c2ccccc2)n(C)c1C,2795*,2392*,6,3,8,2902*
Cn1c(C(=O)N2CCOCC2)cnc1Sc1ncc(C(F)(F)F)cc1Cl,.,1743,10,-1,22*,.
COc1ccc(N2CCN(C(=O)c3ccc(Cn4c(=S)[nH]c5ccc(N6CCOCC6)cc5c4=O)cc3)CC2)cc1,1727,1719,8,4,0,1821
COc1ccc(N2CSC3=C(C#N)C(c4cccs4)CC(=O)N3C2)cc1 (stereo unspecified),.,2277*,39*,30*,29*,.
CC1CC(C)(C)NC(=S)N1CCCC(=O)N1CCN(c2ccccc2F)CC1 (stereo unspecified),2350*,1431,-3,11,-6,1491
Cc1cc(C)nc(NC(=O)Cc2ccc(Br)cc2)n1,1799,1685,5,-2,-5,1676
O=C(CSc1ncccc1-c1nc2ccccc2[nH]1)N1CCc2ccccc21,2802*,2650*,2,5,-8,3407*
COc1cccc(-c2csc(N3CCN(C(=S)Nc4ccc(Cl)cc4)CC3)n2)c1,.,3147*,13,10,12,.
C/C(=N\N(Cc1ccccc1)c1ccccc1)c1ccncc1,1953,1497,4,11,2,1550
Cc1cc2cc(CNC(=O)C3CC3)ccc2n1C,.,1455,-6,-4,-1,.
O=C(O)c1cc(-c2cccs2)nn1-c1cccc(Cl)c1,1898,1488,4,6,-4,1777
COc1cccc(-c2csc(N3CCN(C(=O)NC45CC6CC(CC(C6)C4)C5)CC3)n2)c1,.,2123*,11,0,0,.
CSc1ccc(/C=C/C(=O)c2ccc(NC(=O)C(C)C)cc2)cc1,.,1546,0,-5,8,.
CC1(C)Cc2c(C#N)c(SCc3ccccc3)nc(N3CCOCC3)c2CO1,.,1710,-7,11,2,.
COc1cccc(-c2csc(N3CCN(C(=S)Nc4ccccc4OC)CC3)n2)c1,.,2307*,2,4,5,.
CCc1cc2cc3c(cc2nc1SCC(=O)Nc1cc(C)on1)OCO3,.,1540,3,36*,5,.
